From PubChem
This is a sample that favours compounds with a hit; in the whole collection about 10% have one here.
GLS inh: glutaminase GLS (human) inhibition; GLS enzymatic activity, qHTS titration; O94925; 410,000 compounds, 0.21% hits; Potency, µM (series often up to 45.5 µM), inactives show at the top dose activity change, negative = inhibition, usual class: inhibitors; also: % is scaled to controls: 0 for no effect and ±100 for the full control effect
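Compounds were pin-transferred onto hKGA, after which L-glutamine (1 mM solution) and a detection mix of glutamate oxidase, HRP and Amplex Red were added. Initial and 30 min RT fluorescence reads were collected.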
BAZ2B block: inhibitors of human BAZ2B bromodomain; 360,000 compounds, 4.4% hits; Q9UIF8; AlphaScreen BAZ2B-H3K14Ac peptide displacement; Potency, µM (doses to about 114 µM), inactives show at the top dose activity change, negative = inhibition, usual class: inhibitors; also: % is scaled to controls: 0 for no effect and ±100 for the full control effect; nearly all actives have a fitted effect of over 60% in size
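BAZ2B (50 nM) with biotin-H3(5-23)K14Ac peptide (50 nM) in PBS pH 7.4, 0.01% Tween-20, preformed 30 min, then compound 30 min at room temperature; top concentration 110uM. AlphaScreen streptavidin donor/nickel chelate acceptor beads (10 ug/mL final), 20 min dark, signal read.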
G9a inh: inhibitors of human histone lysine methyltransferase G9a; Q96KQ7; G9a H3K9 monomethylation, AlphaScreen, 2 h; Potency, µM (highest dose often 102 µM), for the others: at the highest dose activity, negative = inhibition, usual class: inhibitors; 350,000 compounds, 8.8% hits; also: % is scaled to controls: 0 for no effect and ±100 for the full control effect; nearly all actives have a fitted effect of over 75% in size
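Signal arises when biotinylated H3K9 peptide, once monomethylated, bridges streptavidin donor and antibody-captured acceptor beads. Enzyme at 20 nM was preincubated 15 min with test compounds; peptide 500 nM and SAM 20 uM then reacted for 2 h.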
HP1b binding inh: HP1-beta chromodomain-methylated histone interaction inhibition. Potency, µM (doses to about 114 µM), inactives show at the top dose activity change, negative = inhibition, usual class: inhibitors. AlphaScreen HP1-beta / biotin-H3K9me3 peptide binding. AID 540317. 390,000 compounds, 0.56% hits; also: nearly all actives have a fitted effect of over 70% in size
Target sequence (P83916 whole entry, looked up): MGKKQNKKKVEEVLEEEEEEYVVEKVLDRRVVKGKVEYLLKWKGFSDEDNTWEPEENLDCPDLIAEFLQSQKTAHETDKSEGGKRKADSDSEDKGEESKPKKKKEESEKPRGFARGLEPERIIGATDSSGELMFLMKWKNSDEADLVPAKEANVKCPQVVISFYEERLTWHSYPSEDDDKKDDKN
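AlphaScreen: HP1-beta (50 nM) preformed 30 min with biotin-H3(1-18)K9me3 peptide (50 nM) in PBS pH 7.4, 0.01% Tween-20. Compound added for 30 min at RT, then streptavidin donor/nickel chelate acceptor beads (10 ug/mL) for 30 min.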
JMJD2A Tudor: inhibitors of human JMJD2A Tudor domain; O75164; AlphaScreen JMJD2A-Tudor / H3K4me3 peptide binding; Potency, µM (doses to about 114 µM), without a hit: top-dose activity change, negative = inhibition, most hits filed as inhibitors; 390,000 compounds, 4.4% hits; AID 504339; also: % is scaled to controls: 0 for no effect and ±100 for the full control effect; nearly all actives have a fitted effect of over 50% in size
The depositor's hits bear a star; u = inconclusive; x = no result shown; [ ] = another dose, or the depositor's remark. Calls follow the shape of the dose curve; as a rule, active = well fitted curve in the direction sought with a large enough effect; inconclusive = small, poorly fitted or top-dose-only effect, or another doubt; inactive = no such curve, though single readings can be large; an effect the other way counts as inactive or inconclusive. Potency is read from the fitted curve at half-maximal effect.

SMILES | GLS inh | BAZ2B block | G9a inh | HP1b binding inh | JMJD2A Tudor
CCOc1ccc(CNC(=O)Cn2cc3c(n2)-c2c(oc(C(=O)N4CCOCC4)c2C)CC3)cc1 | -12% | u | u | 27% | 56µM*
CNC(=S)/N=C(\Nc1ccc(C)cc1)c1ccccc1 | -6% | -34% | x | -13% | -13%
COc1ccc(CNC(=O)c2ccc3c(c2)CCN3S(=O)(=O)c2ccccc2)cc1 | 9% | 0% | 3%[59 µM] | 30% | -5%
CCC/C=C1/CCCOC(C(=O)NCCOC)(C(F)(F)F)C1 (configuration not stated) | x | x | x | 10% | -6%
O=C(NNS(=O)(=O)c1ccc(Br)cc1)c1csnn1 | 27% | -6% | 50µM* | -4% | u
O=C(COC(=O)/C=C/c1ccc([N+](=O)[O-])cc1)Nc1ccc2[nH]c(=O)[nH]c2c1 | 6% | 5% | 50µM* | 9% | -14%
COc1cc2ccccc2cc1C(=O)NC(=S)Nc1cccc(C(=O)O)c1 | 11% | 79µM* | u | -9% | -28%
CCN(CC(=O)Nc1cc(OC)ccc1OC)Cc1nc2ccccc2c(=O)[nH]1 | 1% | -12% | 10% | 38% | -11%
O=C(COc1ccc(Br)cc1)OCCN1CCCCC1 | -2% | -4% | -37% | 60% | -5%
O=C(O)c1ccc(N=N/C(=N\Nc2ccc(C(=O)O)cc2)c2ccccc2)cc1 | 26% | 28µM* | u | u | 50µM*
Cc1nc2cc(N=NC3=C(O)CCCC3=O)ccc2s1 | 6% | 56µM* | u | -17% | u
CN(C)c1ccc(C(CNC(=O)c2ccccc2F)N2CCc3ccccc32)cc1 (configuration not stated) | 32% | 16µM* | u | u | 10µM*
CCc1ccc(OCC(=O)Nc2ccc(N3CCN(S(C)(=O)=O)CC3)cc2)cc1 | 1% | 13% | 79µM* | 34% | 1%
NNc1nc(Nc2ccccc2)nc(N2CCCCC2)n1 | 29% | 79µM* | -7% | 19% | u
COc1ccc(C(CCN2CCCC(C)C2)c2c(O)cc(OC)cc2OC)cc1 (configuration not stated) | x | x | x | -2% | -34%
